Screens: PubChem, several laboratories
Sampled rows, rich in hits. Any-hit rate of the full collection: about 3.8%.
tim23-1 inh = growth inhibitors of tim23-1 mutant yeast, primary screen, luminescence, uHTS; S. cerevisiae tim23-1 growth, BacTiter-Glo luminescence, 24 h; inhibition, % at 20 µM; 1.3% of 330,000 active; AID 463212, 2010;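 active means growth inhibition of the mutant yeast at or above 50%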;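 further: temperature-sensitive mutant grown at 25 °C; plate controls were DMSO-treated mutant yeast for no effect and medium wells lacking yeast for full effect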
tim10-1 inh = growth inhibitors of tim10-1 mutant yeast, primary screen, luminescence, uHTS; S. cerevisiae tim10-1 ts strain growth, BacTiter-Glo, 24 h; inhibition, % at 20 µM; 2.2% of 330,000 active; AID 463190, 2010;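 active means inhibition of at least 40%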;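 further: mutant grown at 25 °C; 0% = DMSO wells with yeast and 100% = wells holding no yeast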
TIM10 inh = growth inhibitors of isogenic TIM10 control yeast, primary screen, counter-screen for tim10-1 yeast inhibitor project, luminescence, uHTS; S. cerevisiae TIM10 strain growth, BacTiter-Glo luminescence, 24 h; inhibition, % at 10 µM; 1.4% of 330,000 active; AID 463195, 2010;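 active means inhibition of 40% or more at the single tested concentration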;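 further: wild-type TIM10 isogenic control strain grown at permissive 25 °C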
Beta2AR agonist = beta2AR agonists driving receptor internalization, primary screen, cell-based, FAP fluorogen, flow cytometry. Beta-2 adrenergic receptor (Homo sapiens), P07550. Am2.2-beta2AR cells. response, % (test concentration not listed). 0.43% of 340,000 active;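 active means response above a set limit, near 3 SD of response in nonfluorescent compounds, cut at about 42% in these data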
Target sequence (P07550 whole entry, looked up): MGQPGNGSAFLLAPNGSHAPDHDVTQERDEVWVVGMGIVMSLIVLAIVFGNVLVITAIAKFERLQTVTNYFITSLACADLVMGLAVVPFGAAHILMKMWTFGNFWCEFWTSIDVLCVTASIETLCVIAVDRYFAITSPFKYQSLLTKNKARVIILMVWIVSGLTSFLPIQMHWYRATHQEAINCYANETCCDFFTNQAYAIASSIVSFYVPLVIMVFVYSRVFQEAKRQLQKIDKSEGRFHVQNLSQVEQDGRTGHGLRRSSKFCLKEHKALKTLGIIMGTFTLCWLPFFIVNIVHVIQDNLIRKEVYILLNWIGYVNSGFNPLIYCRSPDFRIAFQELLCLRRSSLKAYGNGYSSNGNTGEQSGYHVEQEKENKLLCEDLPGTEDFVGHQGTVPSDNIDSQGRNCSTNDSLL
PfHsp90 yeast 2 = growth inhibition of PfHsp90-expressing yeast, primary screen, antimalarial PfHsp90 inhibitor project, S. cerevisiae, BacTiter-Glo luminescence, single point, set 2 | BacTiter-Glo ATP, 48 h; yeast lacking PDR1 and PDR3 efflux regulators | inhibition, % at 9.4 µM | 0.32% of 310,000 active | AID 504621, 2011;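 active means every replicate shows inhibition above about 80%, whatever the replicate mean, limit read from the data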;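 further: 0% = DMSO neutral controls and 100% = 20 µM radicicol positive controls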
tim10-1 confirm = growth inhibitors of tim10-1 mutant yeast, confirmation, single concentration, luminescence, S. cerevisiae; shares compounds with tim10-1 inh; S. cerevisiae tim10-1 ts strain growth, BacTiter-Glo, 24 h; inhibition, % at 20 µM; 56% of 7,400 active;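 active means inhibition of yeast growth at or above a set limit in either of two repeat tests at 20 µM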;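 further: tim10-1 mutant grown at permissive 25 °C to find synthetic lethal compounds; 0% = DMSO yeast wells and 100% = medium wells without yeast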
TIM10 conf = growth inhibitors of wild-type TIM10 yeast, confirmation, counter-screen for tim10-1 synthetic lethality project, single concentration, luminescence, S. cerevisiae. 63% of 4,600 active. inhibition, % at 10 µM. shares compounds with TIM10 inh. S. cerevisiae tim10 strain growth, BacTiter-Glo luminescence, 24 h;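 active means inhibition of yeast growth at or above a set limit in either of two replicates at 10 µM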;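 further: this counterscreen used the strain with wild-type TIM10; 0% = yeast with DMSO and 100% = medium wells lacking yeast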
Numbers without * were called inactive.

What do the screens show for `Cc1ccc(C(C)n2cc(C(=O)NCc3ccncc3)nn2)cc1` (stereo unspecified)?
tim23-1 inh: -1.0; tim10-1 inh: -3.5; TIM10 inh: -8.6; Beta2AR agonist: 1.2; PfHsp90 yeast 2: -1.8

How did O=c1oc2ccccc2nc1/C=C(O)/C=C\c1ccccc1 do in these assays?
tim23-1 inh: 39.0; tim10-1 inh: 57.5*; TIM10 inh: 45.3*; Beta2AR agonist: 10.0; tim10-1 confirm: 46.5*; TIM10 conf: 44.1*

Results for CCC1CCCCN1S(=O)(=O)c1ccc2c(c1)CCN2C(=O)C1CCC1 (stereo unspecified) ?
tim23-1 inh: 5.7; tim10-1 inh: 54.5*; TIM10 inh: 56.3*; Beta2AR agonist: -12.2; PfHsp90 yeast 2: 16.5; tim10-1 confirm: 45.4*; TIM10 conf: 50.0*

How did O=C(Nc1ccc(Cl)cc1)C1CCCN(c2ncnc3c2nc2n3CCCCC2)C1 (stereo unspecified) do in these assays?
tim23-1 inh: 41.2; tim10-1 inh: 52.7*; TIM10 inh: 4.2; Beta2AR agonist: -2.8; PfHsp90 yeast 2: -13.5; tim10-1 confirm: 11.9

What do the screens show for `CCOC(=O)Cn1cc(/C=C/[N+](=O)[O-])c2ccccc21`?
tim23-1 inh: 9.5; tim10-1 inh: 20.9; TIM10 inh: 25.9; Beta2AR agonist: 22.4; PfHsp90 yeast 2: 15.1

Results for CN(C)c1ccc(C(CNC(=O)c2ccco2)N2CCCC2)cc1 (stereo unspecified) ?
tim23-1 inh: -4.8; tim10-1 inh: -7.9; TIM10 inh: -5.9; Beta2AR agonist: 1.3; PfHsp90 yeast 2: 17.8

Results for Cc1ccc(S(=O)(=O)N(CCCc2c(C)nc[nH]c2=O)c2ccccc2)cc1 ?
Beta2AR agonist: -1.8

Results for COc1cc(C(=O)NC(=S)N(CCC#N)Cc2cccnc2)cc(OC)c1OC ?
tim23-1 inh: 6.5; tim10-1 inh: 10.6; TIM10 inh: -2.6; Beta2AR agonist: 9.0; PfHsp90 yeast 2: -26.1

How did S=C(NCCSCc1ccc(Cl)cc1Cl)Nc1ccccc1 do in these assays?
tim23-1 inh: 0.1; tim10-1 inh: 47.6*; TIM10 inh: 59.3*; Beta2AR agonist: 15.8; PfHsp90 yeast 2: -20.5; tim10-1 confirm: 45.2*; TIM10 conf: 52.9*

Results for O=C1CC(c2ccccc2)=C(c2ccccc2)C1c1ccccc1 (stereo unspecified) ?
Beta2AR agonist: 4.7; PfHsp90 yeast 2: 5.1

What do the screens show for `O=C(NC(=S)N1CCN(c2ccc(C(F)(F)F)cc2[N+](=O)[O-])CC1)c1cccs1`?
tim23-1 inh: 47.0; tim10-1 inh: 43.8*; TIM10 inh: 40.0*; Beta2AR agonist: -1.9; PfHsp90 yeast 2: 2.4; tim10-1 confirm: 21.1; TIM10 conf: 9.2

How did O=C(c1ccc(-c2ccc([N+](=O)[O-])cc2)o1)N1CCCC(C(F)(F)F)C1 (stereo unspecified) do in these assays?
tim23-1 inh: 43.9; tim10-1 inh: 64.0*; TIM10 inh: 42.6*; Beta2AR agonist: -6.8; tim10-1 confirm: 55.5*; TIM10 conf: 47.6*

What do the screens show for `CC1C/C(=C/c2ccncc2)C(=O)/C(=C/c2ccncc2)C1` (stereo unspecified)?
tim23-1 inh: -7.9; tim10-1 inh: 43.8*; TIM10 inh: 84.1*; Beta2AR agonist: 27.4; PfHsp90 yeast 2: 97.6*; tim10-1 confirm: 39.0*; TIM10 conf: 89.2*

How did Cc1ccc(C2=N/C(=C\c3cccs3)C(=O)N2Nc2ccccc2)cc1 do in these assays?
tim23-1 inh: 39.5; tim10-1 inh: 28.7; TIM10 inh: 16.5; Beta2AR agonist: -3.1; PfHsp90 yeast 2: -46.7

What do the screens show for `CN(C)CCCOC(=O)c1ccccc1`?
tim23-1 inh: -6.4; tim10-1 inh: -7.8; TIM10 inh: -1.9; Beta2AR agonist: 6.7; PfHsp90 yeast 2: 6.0

Results for CCCCCCCC(=O)N/N=C/c1ccc([N+](=O)[O-])o1 ?
tim23-1 inh: 43.1; tim10-1 inh: 55.2*; TIM10 inh: 49.4*; Beta2AR agonist: -1.1; tim10-1 confirm: 56.3*; TIM10 conf: 26.1

What do the screens show for `CCCCNC(=O)C(=O)Nc1cc2c3c(c1)CCC(=O)N3CCC2`?
tim23-1 inh: -15.5; tim10-1 inh: 43.2*; TIM10 inh: -30.9; Beta2AR agonist: 3.1; PfHsp90 yeast 2: 10.6; tim10-1 confirm: -34.9

What do the screens show for `O=C(Nc1ccccc1Cl)C(Cl)C(=O)c1ccccc1` (stereo unspecified)?
tim23-1 inh: 39.5; tim10-1 inh: 42.2*; TIM10 inh: 24.6; Beta2AR agonist: 6.1; PfHsp90 yeast 2: -0.3; tim10-1 confirm: 31.3*

How did COc1cccc(NC(=O)CSc2nnnn2C2CCCC2)c1 do in these assays?
tim23-1 inh: 11.0; tim10-1 inh: -12.5; TIM10 inh: 13.3; Beta2AR agonist: 6.5; PfHsp90 yeast 2: 42.5

How did CCOc1ccc(C(=O)OCC(=O)N2CCCC2)cc1OCC do in these assays?
tim23-1 inh: 3.4; tim10-1 inh: -16.3; TIM10 inh: 0.2; Beta2AR agonist: -6.5; PfHsp90 yeast 2: -35.7

Results for O=C(NC(=S)NCCC1=CCCCC1)c1ccccc1Br ?
tim23-1 inh: 33.5; tim10-1 inh: 43.5*; TIM10 inh: 45.7*; Beta2AR agonist: 7.1; PfHsp90 yeast 2: -56.6; tim10-1 confirm: 31.0*; TIM10 conf: 41.1*

How did COc1ccc(C(C#N)=C2C=CC(=NO)C=C2)cc1 do in these assays?
tim23-1 inh: 44.5; tim10-1 inh: 50.5*; TIM10 inh: 81.2*; Beta2AR agonist: 3.7; PfHsp90 yeast 2: 115.1*; tim10-1 confirm: 54.5*; TIM10 conf: 90.8*

What do the screens show for `COc1ccc(C(C(=O)NC2CCCCC2)N(Cc2cccnc2)C(=O)c2snc(C(N)=O)c2N)cc1` (stereo unspecified)?
tim23-1 inh: 0.5; tim10-1 inh: 7.1; TIM10 inh: 3.9; Beta2AR agonist: -15.1; PfHsp90 yeast 2: -2.3

Results for CCC(C)NC(=O)Nc1ccc(Br)cc1 (stereo unspecified) ?
tim23-1 inh: 24.6; tim10-1 inh: 16.9; TIM10 inh: -8.7; Beta2AR agonist: 0.2; PfHsp90 yeast 2: -9.9

How did CN(CC(=O)Nc1ccc(Cl)c(Cl)c1)C(=O)C12CC3CC(CC(C3)C1)C2 do in these assays?
tim23-1 inh: 19.8; tim10-1 inh: 44.9*; TIM10 inh: 59.7*; Beta2AR agonist: 1.2; PfHsp90 yeast 2: 29.6; tim10-1 confirm: 19.0; TIM10 conf: 53.3*
